High-throughput results: PubChem, National Center for Advancing Translational Sciences (NCATS)
An excerpt weighted towards active compounds, which were near 18% of everything screened.
TDP1 cell noCPT: qHTS for Inhibitors of human tyrosyl-DNA phosphodiesterase 1 (TDP1): qHTS in cells in absence of CPT; Potency, µM (doses to about 46.2 µM), without a hit: at the top dose activity change, negative = growth inhibition, actives largely listed as inhibitors; DT40 Tdp1-/- hTDP1 cells, no CPT, ATP luminescence, 48 h; 420,000 tested, 15% active; also: potency is read from the fitted curve at half-maximal effect; nearly all actives have a fitted effect of over 55% in size
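Readout: luminescence from CellTiter-Glo after 30 min in the dark at RT. Cells: DT40 Tdp1-/- with stable hTDP1, 400/well. Exposure: compounds alone, ≥48 hr, 37 °C.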
TDP1 cell CPT: qHTS for Inhibitors of human tyrosyl-DNA phosphodiesterase 1 (TDP1): qHTS in cells in presence of CPT. chicken DT40 Tdp1-/-;hTDP1 cells + 20 nM CPT, ATP luminescence, 48 h. Potency, µM (top dose mostly 46.2 µM), for inactives: top-dose activity change, negative = growth inhibition, most hits filed as inhibitors. 420,000 tested, 12% active; also: potency is read from the fitted curve at half-maximal effect; nearly all actives have a fitted effect of over 55% in size
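Cell growth measured by CellTiter-Glo luminescence after a minimum 48 h, 37 C compound exposure with 20 nM CPT in Tdp1-knockout DT40 cells stably expressing hTDP1, seeded 400/well; qHTS titration format.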
VP16 counter: VP16 counterscreen qHTS for inhibitors of ROR gamma transcriptional activity; Drosophila S2 Gal4-VP16 UAS-luciferase, luminescence, 20 h; Potency, µM (highest dose often 53.6 µM), for inactives: at the highest dose activity, negative = inhibition, most hits filed as inhibitors; 310,000 tested, 3.5% active;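 also: Gal4-VP16 expression switched on by copper sulfate through the metallothionein promoter; potency is read from the fitted curve at half-maximal effect; nearly all actives have a fitted effect of over 50% in size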
LDHA block: qHTS assay for inhibitors of human lactate dehydrogenase | 480,000 tested, 0.15% active | activity change, % (values are at about 110 or 230 µM) | L-lactate dehydrogenase A chain (Homo sapiens), P00338 | AID 1347041, 2019 | purified LDHA, NADH/diaphorase-resazurin fluorescence; stronger effect = lower value; in the data active = activity change below about -30%; inconclusive = mostly about -25% to -30%;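 also: plate controls were DMSO wells for no effect and wells without enzyme for full effect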
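Human LDH5 (2 nM) was incubated with 0.06 mM NADH and 0.2 mM pyruvate for 5 min at room temperature in Tris pH 7.4. Remaining NADH was coupled through diaphorase/resazurin, and resorufin fluorescence was read at 0 and 20 min.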
IL1B secr inh: qHTS for Inhibitors of Inflammasome Signaling: IL-1-beta AlphaLISA Primary Screen. THP-1 LPS/ATP IL-1B secretion, AlphaLISA, 16 h; stronger effect = lower value. activity change, % at 57.5 µM. 360,000 tested, 4.7% active. AID 743279, 2014; in the data active = activity change below about -50%; inconclusive = mostly about -30% to -49%
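THP-1 cells pretreated 1 hr with compounds (up to 57.5 uM final), then stimulated with LPS (250 ng/mL final) plus ATP (1.25 mM final); secreted IL-1B measured by AlphaLISA after 16 hr, decreased signal indicating inhibition.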
RORgamma inh: qHTS for inhibitors of ROR gamma transcriptional activity; Potency, µM (titrated, usually from 53.6 µM), without a hit: at the highest dose activity change, negative = inhibition, usual class: inhibitors; Drosophila S2 Gal4-RORgamma UAS-luciferase reporter, 20 h; 310,000 tested, 5.4% active; Nuclear receptor ROR-gamma (Mus musculus), P51450; also: potency is read from the fitted curve at half-maximal effect; nearly all actives have a fitted effect of over 60% in size
Target sequence (P51450 whole entry, looked up, the tested form may be a part): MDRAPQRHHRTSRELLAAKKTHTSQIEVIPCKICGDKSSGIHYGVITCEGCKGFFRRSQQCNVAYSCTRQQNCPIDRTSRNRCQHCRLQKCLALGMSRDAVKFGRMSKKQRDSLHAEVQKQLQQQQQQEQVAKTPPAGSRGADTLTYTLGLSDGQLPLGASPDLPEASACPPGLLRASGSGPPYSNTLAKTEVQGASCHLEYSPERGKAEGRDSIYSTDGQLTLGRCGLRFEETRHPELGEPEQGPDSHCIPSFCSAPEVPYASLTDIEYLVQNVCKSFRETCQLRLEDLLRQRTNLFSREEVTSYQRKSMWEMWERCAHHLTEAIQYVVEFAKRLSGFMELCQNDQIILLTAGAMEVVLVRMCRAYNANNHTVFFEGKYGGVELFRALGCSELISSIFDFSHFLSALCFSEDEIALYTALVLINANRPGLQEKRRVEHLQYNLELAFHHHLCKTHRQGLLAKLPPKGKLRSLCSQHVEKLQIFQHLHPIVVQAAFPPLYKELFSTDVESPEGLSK
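Drosophila Schneider cells stably carrying a metallothionein-driven Gal4 DBD–ROR gamma fusion and a UAS-Photinus luciferase reporter were exposed to compound for 1 hr, then induced with copper sulfate (700 uM final) for 20 hr at ambient temperature before luminescence reading.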
* hit, by the source's call; ? = inconclusive; / = no result shown. Unless noted, calls follow the shape of the dose curve; as a rule, active = well fitted curve in the direction sought with a large enough effect; inconclusive = small, poorly fitted or top-dose-only effect, or another doubt; inactive = no such curve, though single readings can be large; an effect the other way counts as inactive or inconclusive. Unless noted, % is scaled to controls: 0 for no effect and ±100 for the full control effect.

SMILES	TDP1 cell noCPT	TDP1 cell CPT	VP16 counter	LDHA block	IL1B secr inh	RORgamma inh
O=C(Nc1nc(OCCN2CCCC2=O)cnc1/C=C\c1ccccc1)c1cc2ccccc2s1	?	29µM*	/	-17	-19	/
CN1CCN(c2ccc(CNS(=O)(=O)Cc3cccc(C(F)(F)F)c3)cc2)CC1	3.7µM*	6.5µM*	?	-2	0	30%
Nc1ccccc1C(=O)CC(N)C(=O)O (stereo unspecified)	-16%	-3%	28µM*	/	/	13µM*
CN(C)S(=O)(=O)c1ccc(CN)s1	/	/	/	7	/	/
FC(F)Sc1ccc(NC(=S)NCCCc2ccccc2)cc1	/	/	/	0	/	/
CC(=O)N1CCc2c(sc(NC(=O)C3COc4ccccc4O3)c2C(N)=O)C1 (stereo unspecified)	?	21µM*	-4%	1	-22	-16%
O=C(Nc1cc(C(F)(F)F)ccc1Cl)c1cccc(OCc2ccccc2)c1	/	/	/	7	/	/
O=C(O)c1cccc(NC(=O)c2ccc3c(c2)C(=O)N(CC2CCCO2)C3=O)c1 (stereo unspecified)	-6%	0%	-30%	0	-19	0.56µM*
CCN(C(=O)c1ccc(C(C)(C)C)cc1)c1nnc(Cn2nnc3ccccc32)s1	8.2µM*	7.3µM*	5.6µM*	-3	-15	?
Cc1ncsc1C(=O)NCc1ccncc1	/	/	/	3	/	/
O=C(COc1ccc(F)cc1)Nc1ccc2nc(SCC(=O)N3CCc4ccccc43)sc2c1	2.6µM*	2.6µM*	/	3	/	/
COc1ccc(C(=O)NCCc2ccccc2)cc1OC	9%	-10%	26%	-1	-1	15%
COc1ccc(/C=N/n2c(-c3ccco3)nc3ccccc3c2=O)cc1	?	?	1%	-2	-11	45%
Cc1c(CN(C)C(=O)Cn2nc(C(F)(F)F)c(Cl)c2C)cnn1C	/	/	/	-7	/	/
CNCc1ccccc1Sc1ccc(O)c(O)c1	4.1µM*	2.6µM*	7.1µM*	42	-125*	8.9µM*
COc1ccc(Nc2nnc(SCC(=O)c3ccccc3)s2)cc1	/	/	/	0	/	/
COCCCNC(=O)Cc1c(C)c2c(cc(C)c3c(C(C)(C)C)coc32)oc1=O	1.3µM*	1.3µM*	?	1	-3	25%
Cc1ccc(CN(C(=S)NCC(=O)O)C2CCCCC2)cc1	/	/	/	-5	/	/
O=c1cc(-c2cccc(Br)c2)nc(-c2ccccc2F)o1	18µM*	26µM*	6%	-5	11	19%
Cc1oc(-c2cccs2)nc1CC(=O)Nc1cccc(C#N)c1	/	/	/	-2	/	/
CS/C(=C\[N+](=O)[O-])Nc1ccc(F)cc1	-13%	-25%	-2%	1	0	-16%
CNCCCNC(=O)/C(=N\O)c1ccccc1	/	/	/	10	/	/
CCOC(=O)/C(C#N)=C/c1cc(Br)ccc1OCc1ccccc1Cl	/	/	/	11	/	/
Cc1ccc2nc(-c3ccccc3O)c(Nc3ccc4c(c3)OCCO4)n2c1	?	-25%	-23%	-2	10	18µM*
O=C(COc1ccc2ccccc2c1)Nc1nccs1	-14%	4%	16µM*	-7	-2	10µM*
CCN(c1ccccc1)S(=O)(=O)c1ccc(Cl)c(NC(=O)COC(=O)c2cc(O)c3ccccc3c2O)c1	/	/	13µM*	/	/	10µM*
COc1ccc(NS(=O)(=O)c2cccc(C(=O)NNC(=O)c3ccc(Br)o3)c2)cc1	5.8µM*	-53%	/	-3	-13	/
COc1cc(/C=C(\C#N)C(N)=O)cc(CSc2nc3ccccc3s2)c1O	15µM*	15µM*	14µM*	/	/	5.6µM*
